Legend:
[1] = molecular target: T1, ETS1 (UniProt P14921); assay: ETS1 binding intensity (PBM fluorescence), ETS1 alone (arbitrary fluorescence units); higher = stronger binding; settings: ETS1 concentration 1 nM; RUNX1 concentration 0 nM
T1 sequence: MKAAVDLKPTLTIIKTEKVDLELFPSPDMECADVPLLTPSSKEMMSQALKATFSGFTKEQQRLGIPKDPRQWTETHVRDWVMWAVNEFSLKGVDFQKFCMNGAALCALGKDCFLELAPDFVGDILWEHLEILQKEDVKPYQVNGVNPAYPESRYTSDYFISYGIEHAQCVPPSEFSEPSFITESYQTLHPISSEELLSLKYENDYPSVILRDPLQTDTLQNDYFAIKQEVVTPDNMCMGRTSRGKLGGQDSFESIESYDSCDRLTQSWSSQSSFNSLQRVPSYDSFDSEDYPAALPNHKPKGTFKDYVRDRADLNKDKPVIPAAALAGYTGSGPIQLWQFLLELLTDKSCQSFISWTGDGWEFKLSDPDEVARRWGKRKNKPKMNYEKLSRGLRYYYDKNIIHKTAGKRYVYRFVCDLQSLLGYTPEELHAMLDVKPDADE

[2] = molecular target: RUNX1 (UniProt Q01196); assay: RUNX1 binding intensity (PBM fluorescence), RUNX1 alone (arbitrary fluorescence units); higher = stronger binding; settings: RUNX1 concentration 2 nM; ETS1 concentration 0 nM
Method: (§1)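 Cooperative gcPBM on 36-bp genomic probes with neighbouring ETS1 and RUNX1 sites. Recombinant human RUNX1 (2 nM) was incubated alone or with ETS1 (25 nM) and detected with anti-RUNX1 antibody plus Alexa488 secondary. Values are medians over 4 replicate spots; the RUNX1+ETS1 data were normalised to the RUNX1-only data. The probes sit in constant array flanks that are not printed.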

[3] = molecular target: T1, ETS1; assay: ETS1 binding intensity (PBM fluorescence) in presence of RUNX1, normalised to ETS1-only experiment (arbitrary fluorescence units); higher = stronger binding; settings: ETS1 concentration 1 nM; RUNX1 concentration 25 nM
[4] = molecular target: RUNX1 (UniProt Q01196); assay: RUNX1 binding intensity (PBM fluorescence) in presence of ETS1, normalised to RUNX1-only experiment (arbitrary fluorescence units); higher = stronger binding; settings: RUNX1 concentration 2 nM; ETS1 concentration 25 nM
Method: as §1
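For RUNX1 binding intensity (PBM fluorescence) in presence of ETS1, normalised to RUNX1-only experiment in this document: Full-length recombinant human ETS1 or RUNX1 bound to double-stranded 36-bp genomic probes on microarrays, detected by protein-specific primary antibody and Alexa488 secondary, spot fluorescence as median of four replicate spots.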
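For RUNX1 binding intensity (PBM fluorescence), RUNX1 alone in this document: Full-length recombinant human RUNX1 bound to double-stranded 36-bp genomic probes on a high-density microarray, scored as Alexa488 fluorescence per spot via anti-RUNX1 antibody, median of four replicate spots.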

Chain of RUNX1 (Q01196 whole entry): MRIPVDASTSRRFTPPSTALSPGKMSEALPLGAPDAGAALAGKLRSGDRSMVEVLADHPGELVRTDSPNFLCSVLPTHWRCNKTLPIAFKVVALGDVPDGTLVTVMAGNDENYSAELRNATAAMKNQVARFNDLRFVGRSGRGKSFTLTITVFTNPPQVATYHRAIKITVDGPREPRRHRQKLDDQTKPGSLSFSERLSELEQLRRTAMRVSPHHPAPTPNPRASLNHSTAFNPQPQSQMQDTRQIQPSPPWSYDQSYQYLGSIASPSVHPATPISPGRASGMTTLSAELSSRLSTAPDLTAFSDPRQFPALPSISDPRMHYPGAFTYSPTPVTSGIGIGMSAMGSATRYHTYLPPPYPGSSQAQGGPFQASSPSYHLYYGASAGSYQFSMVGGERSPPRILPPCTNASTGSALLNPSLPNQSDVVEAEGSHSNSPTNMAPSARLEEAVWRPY

Sequence | ETS1 binding intensity [1] | RUNX1 binding intensity [2] | ETS1 binding intensity [3] | RUNX1 binding intensity [4]
CACCCAGTTTGAACTTCCTGGCGGTTTTGTTTACAC | 673 | 972 | 853 | 1730
GCCACCTCTTCCTGTGTTGCAAACCACAGGTCCACC | 805 | 1600 | 1320 | 5050
TGACTAAGACCGGAAGAAACCACAAAAACACAAAAA | 2580 | 2700 | 6730 | 4540
GAACTTCCGGGACCACGTGACGTAGAACCACAACAA | 587 | 815 | 1100 | 1690
AAATCCACTCAGAGGAAACCACAGGCCTGGCCCAGC | 365 | 1300 | 622 | 1690
TACTACTTACCAGCAGGATGTGGTCCCTGCCCACTG | 3230 | 809 | 7040 | 1250
GGCGGAAGCTGCCGCTGCCTTGCGCCCCCACACACG | 640 | 818 | 685 | 1040
GAAAGGGTTCATCCAGGAAACCACAACCCAGTGCCG | 808 | 1440 | 1820 | 2110
CCCACTCCACTTCCGCCACCGCCGCAGCCGCCGCTG | 1430 | 1980 | 1420 | 5930
